Experimental data published in PMC7862700, “An all-to-all approach to the identification of sequence-specific readers for epigenetic DNA modifications on cytosine”.

Key:
Test in all cases: DAPPL (digital affinity profiling via proximity ligation, sequencing); 10 mM Tris-HCl pH 7.5, 50 mM NaCl, 1 mM DTT, 4% glycerol, room temperature, 30 min; GST-TFs on glutathione beads, 16-mer random dsDNA library, 0.1% formaldehyde crosslink after washing; high values mean tight binding
Conditions in all cases: protein: recombinant; tags: N-terminal GST; dsDNA, one strand shown
[1] = target: T1, FLI1 (Homo sapiens, UniProt Q01543 1-452)
T1 sequence: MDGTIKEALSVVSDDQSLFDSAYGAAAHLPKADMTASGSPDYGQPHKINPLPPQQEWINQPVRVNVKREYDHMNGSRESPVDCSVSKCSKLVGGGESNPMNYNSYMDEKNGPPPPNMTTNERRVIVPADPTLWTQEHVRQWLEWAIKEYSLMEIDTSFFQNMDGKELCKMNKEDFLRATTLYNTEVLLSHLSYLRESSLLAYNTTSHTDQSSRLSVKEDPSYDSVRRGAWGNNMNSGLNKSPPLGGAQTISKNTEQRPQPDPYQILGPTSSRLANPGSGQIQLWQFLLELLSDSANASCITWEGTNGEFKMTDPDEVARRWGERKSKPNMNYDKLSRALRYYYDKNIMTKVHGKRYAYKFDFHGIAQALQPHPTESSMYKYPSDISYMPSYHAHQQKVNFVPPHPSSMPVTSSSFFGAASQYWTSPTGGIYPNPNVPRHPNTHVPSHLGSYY
How it was run: (§1)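 Binding signal is given per hexamer as its read frequency for a factor divided by its frequency in the tag-only sample. GST-fused human transcription factors were expressed in yeast, captured on glutathione beads, barcoded with DNA and pooled with that sample, then incubated with 200 nmole of a 16-mer random double-stranded DNA library in Tris/NaCl/DTT/glycerol buffer for 30 min at room temperature. The pools were then washed, crosslinked, proximity-ligated, amplified by PCR and sequenced on an Illumina NextSeq500.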

[2] = target: T2, ELK1 (Homo sapiens, UniProt P19419 1-428)
T2 sequence: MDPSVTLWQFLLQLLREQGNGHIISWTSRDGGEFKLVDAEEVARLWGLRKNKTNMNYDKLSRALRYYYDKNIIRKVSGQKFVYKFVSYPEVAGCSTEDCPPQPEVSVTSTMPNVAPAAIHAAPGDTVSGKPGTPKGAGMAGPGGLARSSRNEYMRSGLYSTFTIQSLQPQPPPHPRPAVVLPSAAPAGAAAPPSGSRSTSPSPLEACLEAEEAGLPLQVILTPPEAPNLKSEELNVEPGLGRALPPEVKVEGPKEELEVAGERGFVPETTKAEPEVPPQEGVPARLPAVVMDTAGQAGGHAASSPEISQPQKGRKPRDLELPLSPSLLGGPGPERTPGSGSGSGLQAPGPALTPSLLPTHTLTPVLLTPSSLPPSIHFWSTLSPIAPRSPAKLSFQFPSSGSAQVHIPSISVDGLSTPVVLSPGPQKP
How it was run: as §1

[3] = target: T3, GABPA (Homo sapiens, UniProt Q06546 1-454)
T3 sequence: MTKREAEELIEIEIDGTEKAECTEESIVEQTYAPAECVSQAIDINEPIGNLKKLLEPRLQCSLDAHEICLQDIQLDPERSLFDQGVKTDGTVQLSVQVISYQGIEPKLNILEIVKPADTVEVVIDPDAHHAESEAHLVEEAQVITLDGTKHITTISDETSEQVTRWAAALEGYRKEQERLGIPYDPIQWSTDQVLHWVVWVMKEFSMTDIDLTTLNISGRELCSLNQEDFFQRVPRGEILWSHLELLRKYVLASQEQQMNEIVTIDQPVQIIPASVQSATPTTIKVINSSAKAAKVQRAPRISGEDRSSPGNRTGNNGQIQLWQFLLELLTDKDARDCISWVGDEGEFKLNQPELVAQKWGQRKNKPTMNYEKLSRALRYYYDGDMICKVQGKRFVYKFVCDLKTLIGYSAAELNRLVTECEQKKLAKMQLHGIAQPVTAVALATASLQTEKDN
How it was run: as §1

[4] = target: ELF1 (Homo sapiens, UniProt P32519 1-619)
How it was run: as §1

[5] = target: T4, EHF (Homo sapiens, UniProt Q9NZC4 1-300)
T4 sequence: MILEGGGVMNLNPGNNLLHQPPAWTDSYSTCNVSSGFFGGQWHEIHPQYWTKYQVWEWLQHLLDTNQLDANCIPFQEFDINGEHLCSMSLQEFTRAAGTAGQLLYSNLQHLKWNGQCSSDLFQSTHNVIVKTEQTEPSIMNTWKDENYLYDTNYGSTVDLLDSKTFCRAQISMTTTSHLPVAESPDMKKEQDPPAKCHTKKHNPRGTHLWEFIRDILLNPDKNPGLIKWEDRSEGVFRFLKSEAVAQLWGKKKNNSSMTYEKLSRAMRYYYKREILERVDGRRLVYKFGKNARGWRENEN
How it was run: as §1

[6] = target: SPI1 (Homo sapiens, UniProt P17947 1-270)
How it was run: as §1

[7] = target: SPIB (Homo sapiens, UniProt Q01892 1-262)
How it was run: as §1

[8] = target: T5, ELK3 (Homo sapiens, UniProt P41970 1-407)
T5 sequence: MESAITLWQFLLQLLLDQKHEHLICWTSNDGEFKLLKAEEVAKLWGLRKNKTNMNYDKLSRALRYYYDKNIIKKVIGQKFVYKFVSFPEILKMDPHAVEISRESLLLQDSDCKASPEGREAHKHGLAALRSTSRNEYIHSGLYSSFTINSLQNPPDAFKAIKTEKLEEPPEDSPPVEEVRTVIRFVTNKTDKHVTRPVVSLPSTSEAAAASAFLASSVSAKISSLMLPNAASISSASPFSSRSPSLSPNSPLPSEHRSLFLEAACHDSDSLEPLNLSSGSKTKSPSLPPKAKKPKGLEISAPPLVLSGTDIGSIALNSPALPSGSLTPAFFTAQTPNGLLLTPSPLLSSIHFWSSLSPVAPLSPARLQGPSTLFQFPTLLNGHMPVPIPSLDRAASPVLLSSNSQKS
How it was run: as §1

[9] = target: T6, FEV (Homo sapiens, UniProt Q99581 1-238)
T6 sequence: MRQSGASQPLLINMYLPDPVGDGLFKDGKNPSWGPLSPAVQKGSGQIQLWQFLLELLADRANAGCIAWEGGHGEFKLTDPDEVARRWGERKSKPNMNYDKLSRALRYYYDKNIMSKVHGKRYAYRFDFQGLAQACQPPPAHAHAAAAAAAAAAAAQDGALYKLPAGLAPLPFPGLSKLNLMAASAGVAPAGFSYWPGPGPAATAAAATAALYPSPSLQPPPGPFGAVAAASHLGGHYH
How it was run: as §1

[10] = target: ETV5 (Homo sapiens, UniProt P41161 1-510)
How it was run: as §1

[11] = target: T7, SPIC (Homo sapiens, UniProt Q8N5J4 1-248)
T7 sequence: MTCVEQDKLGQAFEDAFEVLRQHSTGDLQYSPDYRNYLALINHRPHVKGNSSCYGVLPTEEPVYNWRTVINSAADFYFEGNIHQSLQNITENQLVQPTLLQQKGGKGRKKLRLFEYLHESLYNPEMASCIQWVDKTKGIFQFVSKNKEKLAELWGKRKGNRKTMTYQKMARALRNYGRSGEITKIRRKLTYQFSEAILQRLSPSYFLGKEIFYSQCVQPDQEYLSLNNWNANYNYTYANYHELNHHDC
How it was run: as §1

[12] = target: ELF4 (Homo sapiens, UniProt Q99607 1-663)
How it was run: as §1

[13] = target: ETV1 (Homo sapiens, UniProt P50549 1-477)
How it was run: as §1

[14] = target: T8, ERF (Homo sapiens, UniProt P50548 1-548)
T8 sequence: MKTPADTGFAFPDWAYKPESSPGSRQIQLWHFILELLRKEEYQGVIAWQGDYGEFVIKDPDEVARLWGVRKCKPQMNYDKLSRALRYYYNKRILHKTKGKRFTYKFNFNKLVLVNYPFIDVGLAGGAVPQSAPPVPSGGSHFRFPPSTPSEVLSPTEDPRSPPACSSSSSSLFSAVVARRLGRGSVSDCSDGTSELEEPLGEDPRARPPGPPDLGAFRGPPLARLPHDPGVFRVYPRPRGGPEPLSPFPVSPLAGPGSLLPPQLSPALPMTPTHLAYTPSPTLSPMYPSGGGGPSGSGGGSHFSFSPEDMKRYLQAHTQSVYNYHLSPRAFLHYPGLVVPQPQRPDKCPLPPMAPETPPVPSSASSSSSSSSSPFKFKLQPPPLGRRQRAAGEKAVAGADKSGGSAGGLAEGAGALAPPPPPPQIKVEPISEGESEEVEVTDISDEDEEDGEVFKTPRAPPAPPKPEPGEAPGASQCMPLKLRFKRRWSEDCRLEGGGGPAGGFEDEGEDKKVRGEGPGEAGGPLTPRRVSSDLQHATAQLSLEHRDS
How it was run: as §1

[15] = target: T9, ETV3L (Homo sapiens, UniProt Q6ZN32 1-361)
T9 sequence: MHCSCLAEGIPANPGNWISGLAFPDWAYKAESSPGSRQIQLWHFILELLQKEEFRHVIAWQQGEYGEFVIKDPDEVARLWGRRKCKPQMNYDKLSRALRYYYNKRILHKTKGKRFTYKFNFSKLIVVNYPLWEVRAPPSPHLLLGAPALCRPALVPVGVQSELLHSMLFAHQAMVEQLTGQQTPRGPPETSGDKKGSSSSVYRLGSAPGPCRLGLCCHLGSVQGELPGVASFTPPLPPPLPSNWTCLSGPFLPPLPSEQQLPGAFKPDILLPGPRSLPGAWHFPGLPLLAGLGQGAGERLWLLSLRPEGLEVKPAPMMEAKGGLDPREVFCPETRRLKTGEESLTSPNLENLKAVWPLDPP
How it was run: as §1

[16] = target: T10, ETS2 (Homo sapiens, UniProt P15036 1-469)
T10 sequence: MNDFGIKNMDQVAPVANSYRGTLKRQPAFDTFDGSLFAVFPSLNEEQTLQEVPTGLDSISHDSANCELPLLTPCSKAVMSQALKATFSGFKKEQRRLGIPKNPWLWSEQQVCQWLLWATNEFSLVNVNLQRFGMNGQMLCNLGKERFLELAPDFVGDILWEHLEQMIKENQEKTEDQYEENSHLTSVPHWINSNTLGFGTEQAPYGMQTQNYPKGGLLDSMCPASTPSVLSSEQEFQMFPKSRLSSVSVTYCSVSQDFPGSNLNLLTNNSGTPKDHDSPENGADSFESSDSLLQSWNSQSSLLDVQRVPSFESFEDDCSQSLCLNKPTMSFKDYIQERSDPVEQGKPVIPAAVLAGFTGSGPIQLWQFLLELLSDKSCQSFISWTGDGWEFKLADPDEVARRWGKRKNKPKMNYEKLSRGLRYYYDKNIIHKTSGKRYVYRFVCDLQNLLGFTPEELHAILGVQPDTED
How it was run: as §1

[17] = target: T11, ELF5 (Homo sapiens, UniProt Q9UKW6-2 1-255)
T11 sequence: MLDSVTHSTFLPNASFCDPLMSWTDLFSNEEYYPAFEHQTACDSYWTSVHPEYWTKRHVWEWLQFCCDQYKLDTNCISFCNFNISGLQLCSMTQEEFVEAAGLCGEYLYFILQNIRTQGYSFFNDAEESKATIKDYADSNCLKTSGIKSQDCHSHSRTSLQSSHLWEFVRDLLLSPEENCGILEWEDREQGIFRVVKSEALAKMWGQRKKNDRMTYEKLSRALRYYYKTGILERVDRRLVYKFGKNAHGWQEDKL
How it was run: as §1

[18] = target: T12, ETV3 (Homo sapiens, UniProt P41162-2 1-143)
T12 sequence: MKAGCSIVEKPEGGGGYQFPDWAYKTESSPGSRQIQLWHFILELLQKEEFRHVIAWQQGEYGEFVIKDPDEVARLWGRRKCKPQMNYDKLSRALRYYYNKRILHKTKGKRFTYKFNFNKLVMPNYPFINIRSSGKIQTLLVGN
How it was run: as §1

[19] = target: ETV6 (Homo sapiens, UniProt P41212 1-452)
How it was run: as §1

Chain of ELF4 (Q99607 whole entry): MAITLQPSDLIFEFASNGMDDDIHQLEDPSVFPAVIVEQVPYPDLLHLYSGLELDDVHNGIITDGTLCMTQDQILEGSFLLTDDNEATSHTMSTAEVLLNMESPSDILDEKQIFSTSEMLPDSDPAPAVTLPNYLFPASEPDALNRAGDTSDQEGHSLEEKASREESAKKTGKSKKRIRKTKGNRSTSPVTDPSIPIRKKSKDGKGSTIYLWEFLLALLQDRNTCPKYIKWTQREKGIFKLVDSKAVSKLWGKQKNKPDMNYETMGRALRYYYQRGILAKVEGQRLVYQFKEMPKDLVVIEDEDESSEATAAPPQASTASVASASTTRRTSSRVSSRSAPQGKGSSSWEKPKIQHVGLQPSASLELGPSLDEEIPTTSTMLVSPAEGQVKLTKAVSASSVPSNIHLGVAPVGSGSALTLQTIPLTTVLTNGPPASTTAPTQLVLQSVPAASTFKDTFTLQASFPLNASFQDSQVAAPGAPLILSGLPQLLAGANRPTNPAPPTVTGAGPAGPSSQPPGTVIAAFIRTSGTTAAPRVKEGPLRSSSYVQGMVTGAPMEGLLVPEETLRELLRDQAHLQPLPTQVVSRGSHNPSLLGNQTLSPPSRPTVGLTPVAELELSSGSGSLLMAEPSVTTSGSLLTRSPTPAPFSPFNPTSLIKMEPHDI
Chain of ELF1 (P32519 whole entry): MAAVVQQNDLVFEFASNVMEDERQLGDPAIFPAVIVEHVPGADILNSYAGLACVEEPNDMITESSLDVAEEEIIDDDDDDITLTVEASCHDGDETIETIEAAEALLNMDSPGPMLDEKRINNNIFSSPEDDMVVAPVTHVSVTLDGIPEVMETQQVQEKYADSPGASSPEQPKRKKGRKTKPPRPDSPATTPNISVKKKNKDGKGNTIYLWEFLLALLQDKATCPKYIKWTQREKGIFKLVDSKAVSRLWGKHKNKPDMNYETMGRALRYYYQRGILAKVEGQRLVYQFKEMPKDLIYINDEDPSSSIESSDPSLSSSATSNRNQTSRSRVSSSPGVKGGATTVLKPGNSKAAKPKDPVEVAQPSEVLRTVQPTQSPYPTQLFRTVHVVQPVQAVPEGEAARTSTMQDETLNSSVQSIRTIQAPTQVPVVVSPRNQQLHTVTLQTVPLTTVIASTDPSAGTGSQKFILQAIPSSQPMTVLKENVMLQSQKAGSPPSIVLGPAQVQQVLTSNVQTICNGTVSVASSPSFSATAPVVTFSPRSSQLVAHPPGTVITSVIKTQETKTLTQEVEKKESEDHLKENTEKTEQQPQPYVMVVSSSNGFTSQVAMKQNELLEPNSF
Chain of SPIB (Q01892 whole entry): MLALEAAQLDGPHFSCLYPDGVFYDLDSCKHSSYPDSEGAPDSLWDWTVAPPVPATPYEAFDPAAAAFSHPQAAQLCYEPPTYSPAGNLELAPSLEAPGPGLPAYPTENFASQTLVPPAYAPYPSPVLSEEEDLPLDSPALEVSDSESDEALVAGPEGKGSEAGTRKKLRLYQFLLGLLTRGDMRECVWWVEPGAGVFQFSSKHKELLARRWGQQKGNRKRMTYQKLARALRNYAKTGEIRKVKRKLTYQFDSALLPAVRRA
Chain of ETV5 (P41161 whole entry): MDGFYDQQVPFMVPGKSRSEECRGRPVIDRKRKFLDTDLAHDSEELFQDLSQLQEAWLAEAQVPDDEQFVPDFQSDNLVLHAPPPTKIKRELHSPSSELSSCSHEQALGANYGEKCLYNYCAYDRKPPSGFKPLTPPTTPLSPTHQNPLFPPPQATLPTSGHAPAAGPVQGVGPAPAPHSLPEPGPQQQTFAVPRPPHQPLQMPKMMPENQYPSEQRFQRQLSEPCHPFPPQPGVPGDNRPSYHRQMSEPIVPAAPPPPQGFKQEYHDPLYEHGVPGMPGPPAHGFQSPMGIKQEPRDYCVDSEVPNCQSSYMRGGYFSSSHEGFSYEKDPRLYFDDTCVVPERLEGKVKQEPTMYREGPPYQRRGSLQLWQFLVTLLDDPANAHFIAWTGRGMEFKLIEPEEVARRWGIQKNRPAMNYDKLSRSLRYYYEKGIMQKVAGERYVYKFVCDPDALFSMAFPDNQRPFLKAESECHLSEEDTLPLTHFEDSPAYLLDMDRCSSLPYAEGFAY
Chain of ETV6 (P41212 whole entry): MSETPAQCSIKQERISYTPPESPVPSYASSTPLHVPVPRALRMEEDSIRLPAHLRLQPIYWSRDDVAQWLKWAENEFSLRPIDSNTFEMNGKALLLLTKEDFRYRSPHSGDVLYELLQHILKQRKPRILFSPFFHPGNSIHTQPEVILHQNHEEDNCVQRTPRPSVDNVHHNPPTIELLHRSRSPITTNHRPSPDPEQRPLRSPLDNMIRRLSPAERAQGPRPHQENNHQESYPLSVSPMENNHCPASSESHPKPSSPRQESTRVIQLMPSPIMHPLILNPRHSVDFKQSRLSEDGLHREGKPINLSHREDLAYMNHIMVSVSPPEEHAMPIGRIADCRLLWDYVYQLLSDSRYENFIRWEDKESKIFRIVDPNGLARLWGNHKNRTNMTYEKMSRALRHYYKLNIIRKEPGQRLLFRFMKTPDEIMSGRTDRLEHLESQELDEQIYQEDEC
Chain of ETV1 (P50549 whole entry): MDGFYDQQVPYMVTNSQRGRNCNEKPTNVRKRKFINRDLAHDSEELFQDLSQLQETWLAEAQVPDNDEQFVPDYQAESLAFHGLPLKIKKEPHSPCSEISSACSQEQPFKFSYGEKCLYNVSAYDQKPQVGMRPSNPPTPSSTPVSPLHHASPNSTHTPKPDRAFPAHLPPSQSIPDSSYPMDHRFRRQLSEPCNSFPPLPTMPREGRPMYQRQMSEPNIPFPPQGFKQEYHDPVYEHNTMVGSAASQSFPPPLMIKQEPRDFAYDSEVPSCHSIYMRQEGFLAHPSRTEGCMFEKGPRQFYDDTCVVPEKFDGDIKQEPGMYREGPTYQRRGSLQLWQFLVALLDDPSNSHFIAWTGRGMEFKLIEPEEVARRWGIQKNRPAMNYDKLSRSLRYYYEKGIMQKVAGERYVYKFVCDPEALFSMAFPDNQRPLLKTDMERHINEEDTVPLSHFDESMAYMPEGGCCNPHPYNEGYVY

## TGCTGC
[1]
  binding signal: 1.15 fold enrichment (6-mer frequency, TF over GST control)
[2]
  binding signal: 1.15 fold enrichment (6-mer frequency, TF over GST control)
[3]
  binding signal: 1.16 fold enrichment (6-mer frequency, TF over GST control)
[4]
  binding signal: 1.21 fold enrichment (6-mer frequency, TF over GST control)
[5]
  binding signal: 1.3 fold enrichment (6-mer frequency, TF over GST control)
[6]
  binding signal: 1.11 fold enrichment (6-mer frequency, TF over GST control)
[7]
  binding signal: 1.07 fold enrichment (6-mer frequency, TF over GST control)
[8]
  binding signal: 1.08 fold enrichment (6-mer frequency, TF over GST control)
[9]
  binding signal: 1.15 fold enrichment (6-mer frequency, TF over GST control)
[10]
  binding signal: 1.17 fold enrichment (6-mer frequency, TF over GST control)
[11]
  binding signal: 1.3 fold enrichment (6-mer frequency, TF over GST control)
[12]
  binding signal: 1.16 fold enrichment (6-mer frequency, TF over GST control)
[13]
  binding signal: 1.13 fold enrichment (6-mer frequency, TF over GST control)
[14]
  binding signal: 1.07 fold enrichment (6-mer frequency, TF over GST control)
[15]
  binding signal: 1.34 fold enrichment (6-mer frequency, TF over GST control)
[16]
  binding signal: 1.15 fold enrichment (6-mer frequency, TF over GST control)
[17]
  binding signal: 1.16 fold enrichment (6-mer frequency, TF over GST control)
[18]
  binding signal: 1.23 fold enrichment (6-mer frequency, TF over GST control)
[19]
  binding signal: 1.1 fold enrichment (6-mer frequency, TF over GST control)
